{"source": "PubChem BioAssay (EPA / NIEHS)", "note": "Results filed as inconclusive are left out. The source made the active and inactive calls. Rule for the calls: active = hit-call score of the fitted dose curve at least 0.9, where 1 is the maximum; inconclusive = response in the unintended direction; inactive = score below 0.9."}
{"test": "ATG_M_06_TRANS: Attagene TRANS-FACTORIAL HepG2 Assay for M06 Transcription Factor (Internal Marker) (AID 2282983)", "details": "HepG2 Attagene TRANS M06 internal marker reporter", "procedure": "ATG_TRANS is a cell-based, multiplexed-readout assay that uses HepG2, a human liver cell line, with measurements taken at 24 hours after chemical dosing in a 24-well plate.ATG_M_06_TRANS is one of 30 assay component(s) measured or calculated from the ATG_TRANS assay. It is designed to make measurements of mRNA induction, a form of inducible reporter, as detected with fluorescence intensity signals by Reverse transcription polymerase chain reaction (RT-PCR) and Capillary electrophoresis technology.Data from the assay component ATG_M_06_TRANS was analyzed into 1 assay endpoint. This assay endpoint, ATG_M_06_TRANS, was analyzed in the positive analysis fitting direction relative to DMSO as the negative control and baseline of activity. Using a type of inducible reporter, measures of mRNA for gain-of-signal activity can be used to understand the background control at the transcription factor-level as they relate to the gene . Furthermore, this assay endpoint can be referred to as a secondary readout, because this assay has produced multiple assay endpoints where this one serves a background control function. To generalize the intended target to other relatable targets, this assay endpoint is annotated to the background measurement intended target family, where the subfamily is internal marker.\nHuman liver HepG2 cells are transiently transfected with multiple reporter transcription units (MRTUs) in 6-well plates using FuGene 6 reagent (Roche; 3 ml FuGene/1 mg DNA). The MRTU constructs are regulated by a cis-regulating element (promoter). […] A major difference between the CIS and TRANS system is that in CIS activities of endogenous TFs are measured, whereas the TRANS assay evaluates changes in activities of exogenous, chimeric NR-Gal4 proteins. […] At the end of 24 hour incubation, total RNA was isolated using TriZol reagent (Invitrogen). The isolated RNA is then reverse-transcribed using oligo(dT) primer and Mo-MLV reverse transcriptase (Invitrogen) with DNAse I (Ambion) treatment for 30 min. The one-tenth of the produced cDNA was amplified by PCR using Taq DNA polymerase (Invitrogen) and two reporter sequence-specific primers. The PCR products were fluorescently labeled by primer extension with 6-arboxyfluorescein (6-FAM) 5'-labeled reporter sequence-specific primer (2 min at 95 C, 20 s at 68 C and 10 min at 72 C) and these products were digested with 5U of HpaI (New England Biolabs) for 2h at 37 C. The fragments were purified using Qiaquick PCR columns (Qiagen), analyzed on an ABI 3130xL genetic analyzer (Applied Biosystems) with peak positions identified by using a set of X-rhodamine (ROX)-labeled MapMarker1000 molecular weight standards (BioVentures). The raw capillary electrophoresis data was processed using Attagraph software (Attagene)."}
{"smiles": "CCCCCCCCCCCCN1CCOCC1", "outcome": "inactive"}
{"smiles": "CCCCCC1C(=O)CCC1CC(=O)OC", "note": "(stereo not given)", "outcome": "inactive"}
{"smiles": "CCC(C)(C)C1CCC(=O)CC1", "outcome": "inactive"}
{"smiles": "CC1COC(=O)O1", "note": "(stereo not given)", "outcome": "inactive"}
{"smiles": "Cc1cc(N)n(-c2ccccc2)n1", "outcome": "inactive"}
{"smiles": "CCOC(=O)COC(=O)c1ccccc1C(=O)OCC", "outcome": "inactive"}
{"smiles": "CC(C)(C)C1CCC(O)CC1", "note": "(stereo not given)", "outcome": "inactive"}
{"smiles": "CCC(C)C1CCCCC1=O", "note": "(stereo not given)", "outcome": "inactive"}
{"smiles": "CCCO", "outcome": "inactive"}
{"smiles": "CC(C)=CCCC(C)=CC(=O)O", "outcome": "inactive"}
{"smiles": "Nc1ccc(N)c([N+](=O)[O-])c1", "outcome": "inactive"}
{"smiles": "CC1=CC[C@@H]2C[C@H]1C2(C)C", "outcome": "inactive"}
{"smiles": "CCCCCCCCCCCCCCCCCC(=O)OCCCCCCCCCCCCCC(C)C", "outcome": "inactive"}
{"smiles": "OCCN1CCOCC1", "outcome": "inactive"}
{"smiles": "Cc1cccc(O)c1", "outcome": "inactive"}
{"smiles": "C[C@H](CCC(=O)O)[C@H]1CC[C@H]2[C@@H]3CC[C@@H]4C[C@H](O)CC[C@]4(C)[C@H]3CC[C@]12C", "outcome": "inactive"}
{"smiles": "Cc1cc(O)c(C)c(C)c1O", "outcome": "inactive"}
{"smiles": "CC1=C(C=O)C(C)(C)CCC1", "outcome": "inactive"}
{"smiles": "O=c1cc[nH]cc1", "outcome": "inactive"}
{"smiles": "ClCCOCCOCCCl", "outcome": "inactive"}
{"smiles": "CCC=C(C)C=O", "outcome": "inactive"}
{"smiles": "CC1=CC[C@@H](C(C)(C)O)CC1", "outcome": "inactive"}
{"smiles": "CCCCCCCCCCCCOC(C)=O", "outcome": "inactive"}
{"smiles": "C1COCO1", "outcome": "inactive"}
{"smiles": "CC(=O)CC(=O)N(C)C", "outcome": "inactive"}
{"smiles": "N=C1N=C(N)c2ccccc21", "outcome": "inactive"}
{"smiles": "C=CCOCC(O)CO", "note": "(stereo not given)", "outcome": "inactive"}
{"smiles": "C=C(C)CCCC(C)CCO", "note": "(stereo not given)", "outcome": "inactive"}
{"smiles": "CCCO[Si](OCCC)(OCCC)OCCC", "outcome": "inactive"}
{"smiles": "CCCCCCC(O)CCOC(C)=O", "note": "(stereo not given)", "outcome": "inactive"}
{"smiles": "O=C(O)c1ccc(C(=O)O)c(C(=O)O)c1", "outcome": "inactive"}
{"smiles": "CCC(=O)OC/C=C(\\C)CCC=C(C)C", "outcome": "inactive"}
{"smiles": "CCCCCCCCSCc1cc(C)c(O)c(CSCCCCCCCC)c1", "outcome": "inactive"}
{"smiles": "c1ccc2scnc2c1", "outcome": "inactive"}
{"smiles": "CNC(=C[N+](=O)[O-])NCCSCc1ccc(CN(C)C)o1", "outcome": "inactive"}
{"smiles": "CN(C)c1ccc(C=O)cc1", "outcome": "inactive"}
{"smiles": "CC(=O)c1ccc(O)cc1", "outcome": "inactive"}
{"smiles": "C=C1CC[C@H]2O[C@]2(C)CC[C@@H]2[C@@H]1CC2(C)C", "outcome": "inactive"}
{"smiles": "C=C/C(C)=C/C/C=C(\\C)CCC=C(C)C", "outcome": "inactive"}
{"smiles": "C=C(C)C(N)=O", "outcome": "inactive"}
